Measured values published in PubChem BioAssay.
Calls of active or inactive are those of the source.

Experiments:
[1] = system: PRMT1 (protein arginine N-methyltransferase 1); assay: PRMT1 binders on small-molecule microarrays, primary screen, biochemical, small-molecule microarray, 635 nm fluorescence (AID 1088); conditions: small-molecule microarray binding, higher = more signal;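 note: binding of Prmt1 protein to compounds spotted on small-molecule microarray slides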
[2] = yeast growth modulation, basal conditions, primary screen, YJM789 clinical isolate, OD600, 24 h (AID 1089);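 note: growth of clinical yeast isolate S. cerevisiae YJM 789 seeded 1000 cells per well; test concentration not given here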; conditions: S. cerevisiae YJM789 growth, higher = more signal, called active from +8 up or from −8 down
[3] = fission yeast growth modulation, primary screen, strain 972, OD600, 24 h, no modulator (AID 1090);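 note: basal condition with compound alone and no growth modifier present; test concentration not given here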; conditions: S. pombe 972 growth, higher = more signal, called active from +8 up or from −8 down
[4] = S. cerevisiae growth modulation with rapamycin, primary screen, strain BY4716, OD600, 96 h (AID 1091); conditions: higher = more signal, called active from +8 up or from −8 down; note: test concentration not given here
[5] = biological target: Torsin-1A-interacting protein 2 (Homo sapiens) (UniProt Q8NFQ8); assay: LULL1 binders on small-molecule microarray, primary screen, cell lysate, human LULL1 lysate, 635/667 nm fluorescence (AID 1092); conditions: hLULL1 lysate binding, 635 nm fluorescence, higher = more signal;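 note: probe is lysate of COS7 cells overexpressing human LULL1; score merges per-feature 667 nm fluorescence with signal-to-noise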
Sequence of Torsin-1A-interacting protein 2 (Homo sapiens) (Q8NFQ8 whole entry, looked up): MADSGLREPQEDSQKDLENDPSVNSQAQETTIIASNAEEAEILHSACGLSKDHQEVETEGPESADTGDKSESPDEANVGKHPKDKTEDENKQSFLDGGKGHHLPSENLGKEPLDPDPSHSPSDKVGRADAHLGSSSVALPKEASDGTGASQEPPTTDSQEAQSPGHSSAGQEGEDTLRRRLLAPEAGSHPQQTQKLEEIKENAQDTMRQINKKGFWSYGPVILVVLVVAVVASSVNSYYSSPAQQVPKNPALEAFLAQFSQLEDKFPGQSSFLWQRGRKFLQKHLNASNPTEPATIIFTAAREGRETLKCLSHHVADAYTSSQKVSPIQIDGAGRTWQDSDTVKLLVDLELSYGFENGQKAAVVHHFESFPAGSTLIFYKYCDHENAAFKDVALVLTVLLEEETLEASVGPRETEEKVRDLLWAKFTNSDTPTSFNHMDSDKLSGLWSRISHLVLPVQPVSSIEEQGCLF

[6] = E. coli growth modulation, two-sided OD650, primary screen, E. coli filamentation project, strain DRC41, 24 h (AID 1093); conditions: OD650, 24 h, higher = more signal, called active from +8 up or from −8 down;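 note: MC1000 strain lacking acrAB efflux and sulA so SOS filamentation is blocked; test concentration not given here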
[7] = small-molecule microarray binders of probe aLefty2, primary screen, biochemical, biotinylated probe, 635/667 nm fluorescence (AID 1094); conditions: higher = more signal;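 note: score merges spot fluorescence near 667 nm with spot signal-to-noise ratio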
[8] = system: Noggin (protein binding on small-molecule microarray); assay: Noggin binders on small-molecule microarray, primary screen, biochemical, 635/667 nm fluorescence (AID 1095); conditions: 635 nm fluorescence, higher = more signal;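 note: score merges 667 nm feature fluorescence with signal to noise over triplicate slides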
[9] = biological target: Neurogenic locus notch homolog protein 3 (Homo sapiens) (UniProt Q9UM47); assay: NOTCH3 binders on small-molecule microarray, primary screen, biochemical, 635/667 nm fluorescence (AID 1096); conditions: NOTCH3 binding, 635 nm fluorescence, higher = more signal
Sequence of Neurogenic locus notch homolog protein 3 (Homo sapiens) (Q9UM47 whole entry, looked up): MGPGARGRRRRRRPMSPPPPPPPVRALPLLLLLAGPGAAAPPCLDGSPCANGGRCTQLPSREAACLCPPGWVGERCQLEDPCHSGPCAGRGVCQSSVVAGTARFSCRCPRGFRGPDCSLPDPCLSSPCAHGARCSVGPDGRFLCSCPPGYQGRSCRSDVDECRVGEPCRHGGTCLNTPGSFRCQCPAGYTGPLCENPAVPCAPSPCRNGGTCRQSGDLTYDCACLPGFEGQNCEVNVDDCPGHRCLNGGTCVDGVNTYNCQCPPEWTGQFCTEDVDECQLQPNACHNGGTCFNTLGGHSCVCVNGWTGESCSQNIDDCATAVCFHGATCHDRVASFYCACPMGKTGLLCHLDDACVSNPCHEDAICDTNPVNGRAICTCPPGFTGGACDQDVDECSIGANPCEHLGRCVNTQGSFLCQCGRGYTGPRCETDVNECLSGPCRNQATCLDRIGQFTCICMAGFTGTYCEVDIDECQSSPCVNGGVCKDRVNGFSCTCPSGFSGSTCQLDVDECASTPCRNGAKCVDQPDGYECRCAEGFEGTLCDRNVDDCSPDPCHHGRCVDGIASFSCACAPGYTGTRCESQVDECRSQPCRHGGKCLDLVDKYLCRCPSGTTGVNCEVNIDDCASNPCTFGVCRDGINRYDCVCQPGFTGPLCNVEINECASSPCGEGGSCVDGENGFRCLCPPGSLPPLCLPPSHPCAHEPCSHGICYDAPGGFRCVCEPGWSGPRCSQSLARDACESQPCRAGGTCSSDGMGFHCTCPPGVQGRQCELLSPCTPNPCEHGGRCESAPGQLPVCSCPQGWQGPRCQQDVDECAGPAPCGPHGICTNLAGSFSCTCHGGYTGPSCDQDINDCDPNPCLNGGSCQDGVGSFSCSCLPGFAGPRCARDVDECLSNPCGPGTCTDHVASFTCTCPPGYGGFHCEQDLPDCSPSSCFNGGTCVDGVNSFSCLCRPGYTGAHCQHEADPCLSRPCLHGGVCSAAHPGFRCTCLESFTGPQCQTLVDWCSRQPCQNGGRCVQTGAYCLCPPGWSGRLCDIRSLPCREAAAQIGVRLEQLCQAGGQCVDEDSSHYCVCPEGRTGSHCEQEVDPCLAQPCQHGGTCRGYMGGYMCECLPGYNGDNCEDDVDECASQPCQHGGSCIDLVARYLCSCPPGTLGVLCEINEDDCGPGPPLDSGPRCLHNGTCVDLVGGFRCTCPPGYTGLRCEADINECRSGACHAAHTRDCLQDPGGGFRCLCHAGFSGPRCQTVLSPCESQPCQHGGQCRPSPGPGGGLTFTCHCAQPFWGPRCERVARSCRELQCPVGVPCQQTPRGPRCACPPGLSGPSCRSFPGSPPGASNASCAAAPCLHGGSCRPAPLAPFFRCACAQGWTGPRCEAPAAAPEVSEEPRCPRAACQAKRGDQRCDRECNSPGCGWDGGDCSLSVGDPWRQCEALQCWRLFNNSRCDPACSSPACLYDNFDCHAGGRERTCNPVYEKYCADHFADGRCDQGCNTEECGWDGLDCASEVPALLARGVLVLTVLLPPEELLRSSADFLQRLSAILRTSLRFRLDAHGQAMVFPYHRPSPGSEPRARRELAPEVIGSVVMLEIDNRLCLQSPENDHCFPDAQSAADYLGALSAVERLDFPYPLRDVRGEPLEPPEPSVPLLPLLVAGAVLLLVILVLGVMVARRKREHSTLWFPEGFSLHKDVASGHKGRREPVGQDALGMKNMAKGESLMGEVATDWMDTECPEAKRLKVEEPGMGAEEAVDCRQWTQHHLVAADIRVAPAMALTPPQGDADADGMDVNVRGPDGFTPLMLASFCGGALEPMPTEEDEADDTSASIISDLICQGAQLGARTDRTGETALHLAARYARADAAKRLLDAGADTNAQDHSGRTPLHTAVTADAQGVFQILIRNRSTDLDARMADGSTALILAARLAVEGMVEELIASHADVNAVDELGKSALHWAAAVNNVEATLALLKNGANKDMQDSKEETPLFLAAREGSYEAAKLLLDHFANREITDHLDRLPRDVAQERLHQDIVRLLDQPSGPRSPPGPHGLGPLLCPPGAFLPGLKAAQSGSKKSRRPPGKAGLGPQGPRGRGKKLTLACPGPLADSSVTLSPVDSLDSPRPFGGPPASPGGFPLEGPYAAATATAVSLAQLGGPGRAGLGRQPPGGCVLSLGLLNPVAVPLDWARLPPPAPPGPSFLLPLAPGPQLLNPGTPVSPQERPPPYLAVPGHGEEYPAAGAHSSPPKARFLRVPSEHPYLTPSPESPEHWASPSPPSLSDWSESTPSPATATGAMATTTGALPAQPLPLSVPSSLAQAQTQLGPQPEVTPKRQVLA

[10] = small-molecule microarray binders of probe aEGFR, primary screen, biochemical, biotinylated probe, 635/667 nm fluorescence (AID 1097); conditions: higher = more signal;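 note: probe is a biotinylated anti-EGFR antibody binding compounds printed on slides; score combines fluorescence near 667 nm and signal to noise of each spot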
[11] = system: Plasmodium falciparum Sir2 (PF13_0152, Sir2A); assay: pfSir2 binders on small-molecule microarrays, primary screen, biochemical, small-molecule microarray, 635 nm fluorescence (AID 1098); conditions: small-molecule microarray binding, fluorescence 635 nm; higher = more signal;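 note: score merges spot fluorescence intensity with its signal-to-noise ratio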
[12] = small-molecule microarray binders of probe aDKK1, primary screen, biochemical, biotinylated probe, 635/667 nm fluorescence (AID 1099); conditions: higher = more signal;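 note: score merges 667nm spot fluorescence with signal to noise across triplicate slides; reference of the scale not given here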
[13] = small-molecule microarray binders of probe aCHRDL2, primary screen, biochemical, biotinylated probe, 635/667 nm fluorescence (AID 1100); conditions: higher = more signal
[14] = splicing luciferase reporter signal modulators, primary screen, spliceosome inhibition project, cell-based, HEK293, splice +/- reporter (AID 1101); conditions: luminescence, 24 h, higher = more signal, called active from +8 up or from −8 down;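 note: HEK293 cells carrying a splicing-competent luciferase reporter gene; test concentration not given here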
[15] = biological target: Fibroblast growth factor 10 (Homo sapiens) (UniProt O15520); assay: FGF10 binders on small-molecule microarrays, primary screen, biochemical, small-molecule microarray, 635 nm fluorescence (AID 1102); conditions: FGF10 binding, fluorescence 635 nm, higher = more signal
Sequence of Fibroblast growth factor 10 (Homo sapiens) (O15520 whole entry, looked up): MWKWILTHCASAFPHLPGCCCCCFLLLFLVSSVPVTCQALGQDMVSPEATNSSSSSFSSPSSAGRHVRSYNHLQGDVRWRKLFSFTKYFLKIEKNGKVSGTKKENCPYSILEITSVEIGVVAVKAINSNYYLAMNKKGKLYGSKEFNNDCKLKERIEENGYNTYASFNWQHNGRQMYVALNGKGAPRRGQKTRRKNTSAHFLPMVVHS

[16] = system: glycogen synthase kinase-3 (GSK3A per assay name; protocol says GSK3B); assay: GSK3 binders on small-molecule microarrays, primary screen, biochemical, small-molecule microarray, 635 nm fluorescence, GSK3A (AID 1103); conditions: small-molecule microarray binding, fluorescence 635 nm; higher = more signal; note: the record names both GSK3A and GSK3B
[17] = biological target: Epidermal growth factor receptor (Homo sapiens) (UniProt P00533); assay: EGFR binders on small-molecule microarrays, primary screen, biochemical, small-molecule microarray, 635 nm fluorescence (AID 1104); conditions: EGFR binding, higher = more signal;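 note: score merges 667 nm emission intensity with spot signal to noise over triplicate slides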
Sequence of Epidermal growth factor receptor (Homo sapiens) (P00533 whole entry, looked up): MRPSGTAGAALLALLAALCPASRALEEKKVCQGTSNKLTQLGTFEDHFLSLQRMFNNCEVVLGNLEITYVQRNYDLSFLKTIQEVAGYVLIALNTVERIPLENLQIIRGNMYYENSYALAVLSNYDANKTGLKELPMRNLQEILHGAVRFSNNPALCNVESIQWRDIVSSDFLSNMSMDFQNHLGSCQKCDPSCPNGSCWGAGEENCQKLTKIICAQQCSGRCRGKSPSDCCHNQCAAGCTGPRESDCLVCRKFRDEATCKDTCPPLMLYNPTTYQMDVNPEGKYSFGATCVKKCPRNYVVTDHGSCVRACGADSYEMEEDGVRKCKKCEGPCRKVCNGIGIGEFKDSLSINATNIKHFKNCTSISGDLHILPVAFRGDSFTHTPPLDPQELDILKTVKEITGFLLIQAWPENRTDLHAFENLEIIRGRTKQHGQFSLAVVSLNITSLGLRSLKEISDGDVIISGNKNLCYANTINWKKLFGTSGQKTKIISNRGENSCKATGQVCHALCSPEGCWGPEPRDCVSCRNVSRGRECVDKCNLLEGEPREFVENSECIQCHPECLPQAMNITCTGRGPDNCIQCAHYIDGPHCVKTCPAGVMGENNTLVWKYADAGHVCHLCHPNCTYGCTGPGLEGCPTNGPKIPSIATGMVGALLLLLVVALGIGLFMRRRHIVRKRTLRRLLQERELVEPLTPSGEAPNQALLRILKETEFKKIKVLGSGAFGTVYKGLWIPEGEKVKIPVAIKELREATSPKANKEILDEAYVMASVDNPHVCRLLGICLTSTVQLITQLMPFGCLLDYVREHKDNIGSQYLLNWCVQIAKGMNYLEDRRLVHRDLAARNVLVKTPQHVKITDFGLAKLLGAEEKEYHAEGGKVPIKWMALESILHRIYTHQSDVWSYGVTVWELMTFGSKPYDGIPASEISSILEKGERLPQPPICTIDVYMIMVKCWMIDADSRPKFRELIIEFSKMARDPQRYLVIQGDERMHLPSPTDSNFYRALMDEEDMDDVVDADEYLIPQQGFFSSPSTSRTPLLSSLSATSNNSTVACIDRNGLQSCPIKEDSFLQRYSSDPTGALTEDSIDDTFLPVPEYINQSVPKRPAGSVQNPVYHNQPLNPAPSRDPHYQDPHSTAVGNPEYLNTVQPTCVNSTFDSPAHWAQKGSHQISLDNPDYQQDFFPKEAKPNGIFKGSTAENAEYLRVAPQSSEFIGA

[18] = biological target: Follistatin-related protein 3 (Homo sapiens) (UniProt O95633); assay: FSTL3 binders on small-molecule microarrays, primary screen, biochemical, small-molecule microarray, 635 nm fluorescence (AID 1105); conditions: FSTL3 binding, higher = more signal;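 note: score merges emission near 667 nm and signal to noise per printed spot across three slides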
Sequence of Follistatin-related protein 3 (Homo sapiens) (O95633 whole entry, looked up): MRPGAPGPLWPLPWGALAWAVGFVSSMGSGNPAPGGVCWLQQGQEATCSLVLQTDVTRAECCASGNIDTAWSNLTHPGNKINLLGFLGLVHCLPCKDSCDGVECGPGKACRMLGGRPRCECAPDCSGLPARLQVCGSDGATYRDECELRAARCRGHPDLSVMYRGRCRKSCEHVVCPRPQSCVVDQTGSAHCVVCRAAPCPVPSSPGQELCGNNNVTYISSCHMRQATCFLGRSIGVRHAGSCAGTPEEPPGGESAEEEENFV

[19] = biological target: Dickkopf-related protein 1 (Homo sapiens) (UniProt O94907); assay: DKK1 binders on small-molecule microarrays, primary screen, biochemical, small-molecule microarray, 635 nm fluorescence scan (AID 1106); conditions: DKK1 binding, higher = more signal;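 note: score merges emission near 667 nm with signal to noise over three replicate slides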
Sequence of Dickkopf-related protein 1 (Homo sapiens) (O94907 whole entry, looked up): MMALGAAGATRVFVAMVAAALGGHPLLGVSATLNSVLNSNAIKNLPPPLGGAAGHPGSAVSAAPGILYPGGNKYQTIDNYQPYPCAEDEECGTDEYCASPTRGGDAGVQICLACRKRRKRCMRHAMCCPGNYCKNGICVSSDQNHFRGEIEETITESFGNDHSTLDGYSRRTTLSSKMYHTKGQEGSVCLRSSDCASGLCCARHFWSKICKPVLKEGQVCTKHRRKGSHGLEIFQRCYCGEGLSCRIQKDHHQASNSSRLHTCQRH

[20] = system: Inhibin beta A chain (activin A); assay: INHBA (activin A) binders on microarrays, primary screen, biochemical, small-molecule microarray, 635 nm fluorescence scan (AID 1107); conditions: small-molecule microarray binding, higher = more signal;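 note: mouse activin A protein probed at 4.33 µg/mL on printed slides; score merges bound-protein fluorescence near 667 nm with spot signal-to-noise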

Row | Compound | composite z-score [1] | z-score [2] | z-score [3] | z-score [4] | composite z-score [5] | z-score [6] | composite z-score [7] | composite z-score [8] | composite z-score [9] | composite z-score [10] | composite z-score [11] | composite z-score [12] | composite z-score [13] | z-score [14] | composite z-score [15] | composite z-score [16] | composite z-score [17] | composite z-score [18] | composite z-score [19] | composite z-score [20]
1 | C=C(COC)/C(=C/C[C@@H](OC(C)=O)c1ccc(CO)o1)c1cc(C(=O)OC)ccc1OC | 1.02 | 0.932 (inactive) | 0.369 (inactive) | 0.264 (inactive) | 1.81 | 0.0184 (inactive) | -0.166 | 1.07 | 0.711 | -0.0828 | 0.403 | -0.138 | -0.0929 | 0.36 (inactive) | 1.17 | 0.0212 | -0.725 | -0.185 | -0.305 | 1.08
2 | Cc1ccc(N2C(=O)c3ccccc3[C@](C)(C(=O)NCc3ccccc3)[C@@H]2c2ccc(CO)cc2)nc1 | 0.596 | 0.34 (inactive) | -0.72 (inactive) | -0.0557 (inactive) | 0.945 | 0.148 (inactive) | 0.0781 | 0.184 | -0.456 | 0.108 | 1.39 | 0.499 | 0.615 | -0.0691 (inactive) | 0.0497 | -0.341 | -0.219 | -0.192 | 0.381 | 1.21
3 | COc1ccc(C#Cc2ccc3c(c2)[C@]2(C(=O)N3)[C@H](C(=O)N3CCCCCCC3)[C@H]3C(=O)O[C@H](c4ccccc4)[C@H](c4ccccc4)N3[C@@H]2c2ccc(O)cc2)cc1 | 1.56 | -0.0118 (inactive) | 0.0345 (inactive) | 0.595 (inactive) | 3.12 | 0.209 (inactive) | 1 | 0.719 | 1.1 | 0.426 | 1.57 | 1.36 | 0.696 | -0.547 (inactive) | 0.684 | 1.16 | 0.427 | 1.2 | 0.608 | 0.85
4 | [N-]=[N+]=NCc1ccccc1[C@H]1OC(c2ccc(OCCCO)cc2)=N[C@@]1(Cc1ccccc1)C(=O)NCCN1CCOCC1 | 1.53 | -1.07 (inactive) | -0.864 (inactive) | -0.31 (inactive) | 3.34 | 1.12 (inactive) | 0.443 | 0.52 | 1.09 | -0.0329 | 1.23 | -0.378 | 0.75 | -1.06 (inactive) | 1.43 | 1.21 | 0.446 | 1.07 | 0.0815 | 0.768
5 | O=C1O[C@H](c2ccccc2)[C@H](c2ccccc2)N2[C@H]1[C@@H](C(=O)N1CCCCCCC1)[C@]1(C(=O)Nc3ccc(C#CC4(O)CCCCCC4)cc31)[C@H]2c1ccc(O)cc1 | 1.54 | 0.666 (inactive) | 0.73 (inactive) | 1.19 (inactive) | 3.97 | 0.408 (inactive) | 1.65 | 1.78 | 1.06 | 1.35 | 1.5 | 2.93 | 1.59 | 0.69 (inactive) | 1.19 | 1.34 | 1.72 | 1.58 | 1.75 | 1.79
6 | O=C1N[C@@H](Cc2ccccc2)C(=O)N2[C@@H]1C[C@@H](C(=O)O)[C@H]2c1ccc(O)cc1 | 1.19 | -0.0447 (inactive) | -0.701 (inactive) | -0.54 (inactive) | 2.41 | 1.54 (inactive) | 0.391 | 1.5 | 1.11 | 0.335 | 1.31 | 0.731 | 0.707 | -0.485 (inactive) | 0.727 | 0.86 | 0.315 | 1.45 | 1.63 | 0.853
7 | CN1C(=O)C2C=CC(C(O)c3ccc(F)cc3)N(NC(=O)OC(C)(C)C)C2C1=O (stereo not given) | 0.219 | 1.19 (inactive) | 2.11 (inactive) | 1.71 (inactive) | 3.28 | -1.31 (inactive) | -0.0154 | -0.205 | 0.816 | -0.0531 | 0.578 | -0.066 | 0.535 | 1.15 (inactive) | 0.45 | 0.336 | -0.196 | 0.15 | -0.767 | 0.471
8 | COCCOC(=O)N1C(=O)[C@@]2(c3ccccc31)[C@H](c1ccc(OCCO)cc1)N1[C@H](c3ccccc3)[C@H](c3ccccc3)OC(=O)[C@H]1[C@@H]2C(=O)N1CCCCCCC1 | 1.54 | 0.178 (inactive) | 0.182 (inactive) | 2.92 (inactive) | 5.18 | -0.504 (inactive) | 1.83 | 2.45 | 1 | 1.43 | 2.35 | 3.24 | 1.9 | -1.59 (inactive) | 1.76 | 1.46 | 2.03 | 1.76 | 2.62 | 1.89
9 | O=C1OCCC/C=C\[C@H]2OC34C=CCN(c5ccc6ccccc6c5)C(=O)[C@H]3N(CCCO)C(=O)[C@@H]4C12 (stereo not given in full) | 0.463 | -1.59 (inactive) | -0.647 (inactive) | -0.597 (inactive) | 0.969 | -0.377 (inactive) | -0.091 | -0.534 | 0.0065 | -0.195 | 0.548 | -0.326 | 0.445 | 0.752 (inactive) | -0.365 | -0.216 | -0.315 | -0.451 | -1.31 | 0.479
10 | CN1C(=O)C2C(C1=O)C1C=C(CCCO)C2C(c2cccs2)N1Cc1cc2c(cc1Br)OCO2 (stereo not given) | 1.54 | -0.653 (inactive) | -1.25 (inactive) | -0.631 (inactive) | 3.41 | 1.12 (inactive) | 0.0923 | 0.639 | 1.03 | 0.095 | 0.989 | 0.738 | 0.377 | -0.139 (inactive) | 0.922 | 1.34 | 0.424 | 1.49 | 0.373 | 1.51
